Screening data: PubChem, National Center for Advancing Translational Sciences (NCATS)
Most compounds without a hit are left out; they make up all but 3.6% or so of the library.
15-hLO inh: 15-hLO (ALOX15) enzyme inhibition; P16050; purified 15hLO-1, xylenol orange hydroperoxide absorbance; Potency, µM (titrated, usually from 57.1 µM), inactives show top-dose activity change, negative = inhibition, hits mostly inhibitors; 74,000 compounds, 1.4% hits; further: on the % scale 0 is the no-effect control and ±100 the full control effect; nearly all actives have a fitted effect of over 55% in size
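Purified human 15hLO-1 (40 nM final) in 25 mM Hepes pH 7.5, 0.01% Triton X-100 was preincubated with compound 15 min at room temperature, then reacted 6 min with 50 uM arachidonic acid; hydroperoxide detected by Fe-XO, 573/405 nm absorbance ratio.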
IkB sig inh: inhibitors of IkB signaling in ABC-DLBCL cells; ABC-DLBCL IkBa-CBG/CBR dual luciferase ratio, 4 h; response scale: scaled: untreated 0%, proteasome inhibitor 100%; Potency, µM (highest dose often 57.1 µM), inactives show at the highest dose IkBa stabilization activation; 110,000 compounds, 0.04% hits; active means well fitted curve in the direction sought with a large enough effect in the signal ratio, not every such curve was filed as active; inconclusive means small, poorly fitted or top-dose-only effect, or a change in a side signal; the % refers to the signal ratio;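 further: the direction sought is a rising ratio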
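Luminescence ratio of IκBα-fused green versus native red beetle luciferase in OCI-Ly3 cells, 4 h post-doxycycline with compound; red signal alone, scaled from basal (0%) to zero light (-100%), flagged nonspecific or cytotoxic effects.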
Tau fil binding: tau filament binding; P10636; recombinant tau filaments, thioflavin S fluorescence, 15 h; filaments grown with octadecylsulfate alongside compound; Potency, µM (doses to about 57.1 µM), inactives show at the top dose activity change, negative = inhibition; 71,000 compounds, 2% hits; AID 596;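 further: on the % scale 0 is the no-effect control and ±100 the full control effect; actives lower thioflavin S fluorescence by blocking filaments or displacing dye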
Target sequence (P10636 whole entry, looked up): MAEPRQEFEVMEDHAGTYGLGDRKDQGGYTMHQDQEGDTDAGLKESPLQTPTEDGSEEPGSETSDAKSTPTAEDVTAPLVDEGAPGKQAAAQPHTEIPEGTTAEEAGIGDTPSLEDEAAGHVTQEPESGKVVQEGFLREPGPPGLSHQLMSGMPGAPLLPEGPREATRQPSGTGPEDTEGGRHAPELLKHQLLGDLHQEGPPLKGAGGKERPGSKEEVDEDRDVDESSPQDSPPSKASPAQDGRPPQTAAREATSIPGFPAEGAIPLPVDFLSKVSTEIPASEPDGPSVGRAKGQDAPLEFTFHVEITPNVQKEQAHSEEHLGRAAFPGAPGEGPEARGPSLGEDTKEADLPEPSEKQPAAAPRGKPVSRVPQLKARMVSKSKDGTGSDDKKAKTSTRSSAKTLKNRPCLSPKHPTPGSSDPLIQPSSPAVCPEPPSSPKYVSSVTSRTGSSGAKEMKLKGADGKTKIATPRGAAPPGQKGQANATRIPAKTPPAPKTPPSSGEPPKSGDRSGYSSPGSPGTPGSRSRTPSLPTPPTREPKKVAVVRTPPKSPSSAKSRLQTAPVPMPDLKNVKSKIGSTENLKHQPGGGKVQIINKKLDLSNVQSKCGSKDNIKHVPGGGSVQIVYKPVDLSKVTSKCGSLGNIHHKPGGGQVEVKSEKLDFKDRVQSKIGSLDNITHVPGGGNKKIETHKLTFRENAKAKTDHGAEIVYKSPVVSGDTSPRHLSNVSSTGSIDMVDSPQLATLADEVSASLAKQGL
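His-tagged recombinant human tau (exons 2, 3 and 10 included), 1 uM, was induced to fibrillize by 30 uM sodium octadecylsulfate with compound present. After 15 h at 37 C, thioflavine S fluorescence (ex 450, em 510 nm) was read.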
CRE Fsk mod: modulators of forskolin-stimulated CRE signaling in CHO cells; AID 662; Potency, µM (titrated, usually from 38.2 µM), without a hit: at the highest dose activity change, negative = inhibition, hits mostly activators; CHO CRE-bla reporter (cAMP response element driving beta-lactamase), forskolin EC10, beta-lactamase ratio; 71,000 compounds, 2.5% hits; active means well fitted activation curve with a large enough effect in the signal ratio, with a control signal flat, not every such curve was filed as active; inconclusive means small, poorly fitted or top-dose-only effect, or effect the other way, or a change in a side signal; the % refers to the signal ratio; further: % of control where 0% means no effect
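CRE-bla CHO reporter cells treated with compound titration plus EC10 NKH 477 (water-soluble forskolin), incubated 3 h at 37 °C; CCF4 loading 2 h at room temperature, 460/530 nm emission ratio read, AC50 values derived for positive or negative modulators.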
Hsp90 Hop PPI: changes Hsp90-Hop TPR2A binding signal, up or down. AlphaScreen TPR2A-His6 binding biotin-Hsp90 C-terminal peptide. Potency, µM (series often up to 57 µM), for the others: top-dose activity change, negative = inhibition. 71,000 compounds, 0.44% hits. AID 595; active means well fitted curve in either direction with a large enough effect; inconclusive means small, poorly fitted or top-dose-only effect, or another doubt; further: on the % scale 0 is the no-effect control and ±100 the full control effect
* = called active by the depositor; i = inactive; ? = inconclusive; . = not tested or not shown; ! = not confirmed by another sample; [ ] = another dose, or the depositor's remark. Unless noted, the call rests on the fitted dose curve; in most records, active means well fitted curve in the direction sought with a large enough effect; inconclusive means small, poorly fitted or top-dose-only effect, or another doubt; inactive means no such curve, though single readings can be large; an effect the other way counts as inactive or inconclusive. Potency means the concentration at half of the fitted maximal effect.

SMILES | 15-hLO inh | IkB sig inh | Tau fil binding | CRE Fsk mod | Hsp90 Hop PPI
COc1ccc(-c2nc3c(c(SCC(=O)Nc4ccccc4F)n2)Cc2cc(C)ccc2O3)cc1 | . | 2% | . | . | .
Cc1ccc(C)c(N2CCN(C(=O)CCS(=O)(=O)c3cccc4nonc34)CC2)c1 | -30% | ? | 32µM* | ? | -19%
CC(=O)O[C@H](CC(=O)O)C[N+](C)(C)C | -24%[25.6 µM] | 0% | 40µM* | -7% | -6%
O=C(OCc1cc(=O)n2c(n1)sc1ccccc12)c1ccc2c(=O)n3c(nc2c1)CCC3 | ? | ? | 6.3µM* | ? | -2%
O=c1c(-c2cc(F)cc(F)c2)nc2cnc(N3CCNCC3)nc2n1Cc1ccc(F)cc1 | -10% | -1%[11.4 µM] | 4µM* | ? | 24%
Cc1cc(NC(=O)Cc2cccs2)no1 | ? | 1% | 16µM* | -10% | -17%
CCCCNC(=O)C(C#N)c1nc2ccccc2nc1N1CCCC1 (stereo unspecified) | 4% | -1% | 51% | ? | -1%
Cn1c(=O)c(-c2ccccc2)nc2cnc(Oc3ccccc3)nc21 | 2% | -1%[11.4 µM] | ? | -2% | 7%
COc1ccc2[nH]c(=O)c(CN(Cc3nnnn3Cc3ccco3)C3CCCCC3)cc2c1 | 6.3µM* | 1% | 62% | -3% | -11%
Cc1cc(-c2ccccc2)c(C#N)c(N)n1 | 5% | 0% | 23% | 13µM* | -1%
COC(=O)Cn1cc(C(=O)OC)c2ccccc21 | 8% | 0% | 4% | 0% | -3%
CCOC(=O)c1c(C)c(-c2ccccc2)n(CC(=O)NC(CC)Cc2ccccc2)c1C (stereo unspecified) | . | -1% | . | . | .
O=C(Cc1nc2ccccc2s1)c1ccc(O)cc1O | 16µM* | ? | 23% | ? | -1%
Cc1ccc(C2CC(=O)NC(SCc3ccccc3)=C2C#N)o1 (stereo unspecified) | -18% | . | . | . | .
CCC(CC)C(=O)NCCNC(=O)C(CC)CC | 16% | -3% | 8% | 2µM* | -17%
Nc1ncnc2c1ncn2[C@H]1O[C@@H](CO)[C@@H](O)[C@H]1N | 2%[11.4 µM] | -1%[11.4 µM] | 5%[11.4 µM] | -1%[7.6 µM] | 0%[11 µM]
CCOC(=O)c1c(C)[nH]c(CCC(=O)NCCCN2CCN(c3ccccc3F)CC2)c1C | . | -1% | . | . | .
COc1ccc(-c2nc3cnc(N4CCN(C)CC4)nc3n(C3CC3)c2=O)cc1 | -15% | 3%[11.4 µM] | 1% | ? | 0%
CCC(=O)Nc1ccc(CC)cc1-c1nc2ccccc2n(Cc2ccccc2)c1=O | . | 0% | . | . | .
COC(=O)Nc1nc2ccc(C(=O)c3ccccc3)cc2[nH]1 | -1% | ? | -1%[25.6 µM] | 10µM* | -2%[26 µM]
CCS(=O)(=O)CCSc1nc2c(cc1C#N)CCCC2 | -23% | 2% | -6% | 7% | 1%
CCCC(=O)NCC(c1ccc2c(c1)OCO2)N1CCN(c2ccccc2)CC1 (stereo unspecified) | . | 2% | . | . | .
CN1CCN(c2ncncc2-c2ccoc2)CC1 | 32µM* | 1%[11.4 µM] | 98% | -4% | -3%
CCSc1nc2c(cnn2-c2ccc(C)cc2)c(=O)[nH]1 | 5% | -3% | 133% | 10µM* | -1%
Cn1c(=O)c2c(nc(CN3CCCCC3)n2Cc2c(F)cccc2Cl)n(C)c1=O | ? | 0% | 8% | 13µM* | -3%
SMILES | 15-hLO inh | IkB sig inh | Tau fil binding | CRE Fsk mod | Hsp90 Hop PPI
Cc1ccc2[nH]c3c(c2c1)CCc1cn[nH]c1-3 | -15% | 0% | 7.9µM* | ? | -4%
NC1(C(=O)O)CC(C(=O)O)C1 (stereo unspecified) | 20µM*! | 0% | ? | 1% | 1%
Cc1cc(C)cc(OCC(=O)Nc2c(C)ccc3nsnc23)c1 | . | -1% | . | . | .
CCOc1ccc(-c2cc3nc(C4CCN(C(=O)OC(C)(C)C)CC4)c(C(=O)O)cn3n2)cc1 | -2% | 0% | -7% | 13µM* | -1%
Cn1c(=N)c(S(=O)(=O)c2ccc(F)cc2)cc2c(=O)n3ccccc3nc21 | ? | 2% | -10% | 1.6µM* | -1%
Cc1cccn2c(=O)c3cc(C(=O)NC(C)c4ccccc4)c(=N)n(CCCn4ccnc4)c3nc12 (stereo unspecified) | 15% | 4% | 1.3µM* | ? | -21%
CCn1c2ccccc2c2nnc(NCCCO)nc21 | 5%[11.4 µM] | -1%[11.4 µM] | 1%[11.4 µM] | ? | 0%[11 µM]
C/C(=C\COc1cc(=O)[nH]c2ccccc12)CC[C@@H](O)C(C)(C)O | . | 1%[11.4 µM] | 40µM* | -11% | -2%
